Assay outcomes from PubChem.
PI4K2A inh – PI4K2A (human) kinase inhibition; Q9BTU6; purified PI4K2A, ADP-Glo luminescence, 1 h; active compounds read low; activity change, negative = inhibition, % at 76.9 µM; hit rate 0.13% among 420,000; AID 1346378; in the data active means activity change below about -50%; inconclusive means mostly about -30% to -49%;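 further: -100% = wells without enzyme as full effect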
Target sequence (Q9BTU6 whole entry, looked up): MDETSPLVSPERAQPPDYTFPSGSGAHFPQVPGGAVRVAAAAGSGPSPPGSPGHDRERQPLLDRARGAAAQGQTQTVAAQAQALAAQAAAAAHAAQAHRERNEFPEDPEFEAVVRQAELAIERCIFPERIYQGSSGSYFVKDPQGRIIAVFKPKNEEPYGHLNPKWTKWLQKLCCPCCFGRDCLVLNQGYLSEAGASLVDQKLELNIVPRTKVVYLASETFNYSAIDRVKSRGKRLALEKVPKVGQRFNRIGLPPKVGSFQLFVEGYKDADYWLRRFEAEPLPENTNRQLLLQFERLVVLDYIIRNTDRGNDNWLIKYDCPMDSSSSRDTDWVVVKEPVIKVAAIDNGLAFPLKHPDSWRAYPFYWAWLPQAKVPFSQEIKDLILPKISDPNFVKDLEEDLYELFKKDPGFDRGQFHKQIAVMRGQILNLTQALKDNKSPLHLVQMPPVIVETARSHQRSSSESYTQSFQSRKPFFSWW
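In this quantitative HTS, ADP production by PI4K2A was quantified luminescently after 1 h at ambient temperature; 100 microM adenosine served as plate-quality control.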
Tb PFK inh – inhibitors of T. brucei phosphofructokinase; O15648; T. brucei PFK, ADP-Glo luminescence; Potency, µM (series often up to 57.5 µM), for the others: at the highest dose activity, negative = inhibition, usual class: inhibitors; hit rate 0.17% among 330,000; AID 485367;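 further: potency means the concentration at half of the fitted maximal effect; 0% = uninhibited 1x PFK enzyme wells and -100% = no-enzyme wells; nearly all actives have a fitted effect of over 60% in size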
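ADP-Glo luminescence quantified ADP after 45 min at room temperature, with 1.25 nM T. brucei PFK, 0.1 mM ATP and 0.5 mM fructose-6-phosphate in pH 8.0 TEA buffer. qHTS titrations up to 57 µM; curves classified by quality.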
Pin1 inh – human Pin1 inhibition; Pin1 FP peptide displacement, HiFluor488, 10 min; Q13526; Potency, µM (series often up to 115 µM), for the others: at the top dose activity, negative = inhibition, most hits filed as inhibitors; hit rate 0.009% among 390,000; active means well fitted inhibition curve with a large enough effect in the polarisation, with a control signal flat, not every such curve was filed as active; inconclusive means small, poorly fitted or top-dose-only effect, or effect the other way, or a change in a side signal; inactive means no such curve, though single readings can be large or run the other way; the % refers to the polarisation; further: potency means the concentration at half of the fitted maximal effect
Target sequence (Q13526 whole entry, looked up): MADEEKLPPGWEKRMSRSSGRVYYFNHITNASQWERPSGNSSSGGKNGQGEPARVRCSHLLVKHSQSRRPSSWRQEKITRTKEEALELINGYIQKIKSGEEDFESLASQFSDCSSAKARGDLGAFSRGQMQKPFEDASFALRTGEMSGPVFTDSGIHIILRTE
PI5P4Ka inh – PI5P4K alpha (human) kinase inhibition. PI5P4Kalpha enzyme, ADP-Glo luminescence, 60 min; active compounds read low. max response, %. AID 652105. hit rate 1.2% among 330,000; active means max response of -50% or lower; inconclusive means between -30% and -50%; inactive means -30% or higher; further: value at the top dose of about 77 µM
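Compounds were pin-transferred onto PI5P4Kalpha and substrate in HEPES pH 7.4 buffer with EGTA, CHAPS and 5% DMSO. ATP (5 microM final) started the reaction, which ran 60 minutes at room temperature before ADP-Glo detection.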
Tb PGK inh – T. brucei PGK inhibition. PGK/GAPDH coupled, Kinase-Glo luminescence, 60 min. hit rate 0.043% among 380,000. AID 602233. Potency, µM (series often up to 57.5 µM), for the others: top-dose activity change, negative = inhibition, usual class: inhibitors; further: potency means the concentration at half of the fitted maximal effect; nearly all actives have a fitted effect of over 60% in size
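Recombinant glycosomal PGK reaction used 1,3-bisphosphoglycerate generated in-well by GAPDH (100nM final) in 100mM TEA pH 7.6, 5mM MgCl2, 0.01% Tween-20. After 60 minutes at room temperature, ATP was read by Kinase-Glo Plus luminescence end-point.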
ADP-Glo interf – counter-screen for PI5P4K inhibitors: ADP-Glo detection interference, no enzyme; AID 743285; Potency, µM (doses to about 76.9 µM), for the others: at the highest dose activity change, negative = inhibition, hits mostly inhibitors; shares compounds with PI5P4Ka inh; ADP-Glo detection counter-screen, luciferase luminescence, no enzyme; 1,100 tested, under 10 active
Active calls of the source: *; i = inactive; ? = inconclusive; . = no result shown; [ ] = dose if it differs, or a comment. The sample as a whole holds a higher share of hits than the screen did. Unless noted, the call rests on the fitted dose curve; in most records, active means well fitted curve in the direction sought with a large enough effect; inconclusive means small, poorly fitted or top-dose-only effect, or another doubt; inactive means no such curve, though single readings can be large; an effect the other way counts as inactive or inconclusive. Unless noted, on the % scale 0 is the no-effect control and ±100 the full control effect.

SMILES	PI4K2A inh	Tb PFK inh	Pin1 inh	PI5P4Ka inh	Tb PGK inh	ADP-Glo interf
NC(=O)c1c(NC(=O)CN2CCN(S(=O)(=O)c3ccccc3)CC2)sc2c1CCC2	-15	-16%	?	-65*	2%	0%
Cc1cccc(S(=O)(=O)NC(=O)C2(C)CCN2C(=O)Cc2cc(F)ccc2F)c1 (stereo not given)	-5	.	.	-73*	.	-8%
COc1ccc(C2CC(=O)N3CN(c4ccc(C)c(Cl)c4)CSC3=C2C#N)cc1OC (stereo not given)	-2	-3%	0%	-61*	5%	0%
O=C(O)/C=C1\NC(=O)c2ccccc21	-1	-4%	-7%	-21	i	.
COc1ccc(C2Nc3ccccc3C(=O)N2Cc2ccccc2)cc1COc1ccc(F)cc1 (stereo not given)	.	.	-4%	.	.	.
CN=c1scc(-c2ccccc2F)n1/N=C/c1ccc[nH]1	-1	-1%	57%	-25	-8%	.
Cc1ccc([N+](=O)[O-])cc1Nc1nc(N2CCOCC2)nc(N2CCOCC2)n1	3	-3%	-5%	-74*	-14%	-3%
Cc1cccc(NC(c2ccc(O)cc2)c2ccc3ccc(C)nc3c2O)n1 (stereo not given)	-6	5%	?	-52*	i	-9%
Cc1ccc([N+](=O)[O-])cc1NC(=O)CCSc1ccc(Cl)cc1	6	-3%	-1%	-70*	-1%	-2%
CC1(C)OC[C@@H]2O[C@@]3(C(=O)O)OC(C)(C)O[C@H]3[C@@H]2O1	1	.	.	.	.	.
O=C(NCc1ccccc1Cl)C1CCCN(c2ncccn2)C1 (stereo not given)	-3	.	.	.	.	.
COC(CNC(=O)[C@H](Cc1c[nH]c2ccccc12)NC1(C(=O)NCc2ccccc2)CCCCC1)OC	1	.	.	.	.	.
Cc1cc(-c2csc(N)n2)c(C)n1CCC(C)C	?	-1%	?	-64*	-3%	-7%
CC(C)C[C@@H]1[C@H](c2ccccc2)OC(=O)N1CCCN1CCCCCC1	2	.	.	.	.	.
Cc1c(C(=O)N2CCCC2)sc(NC(=O)c2cccc(Cl)c2)c1C#N	4	-8%	1%	.	-5%[11.5 µM]	.
O=[N+]([O-])c1ccc(-c2cc(-c3ccc(Cl)cc3)n[nH]2)cc1	-12	?	?	-69*	-6%	2%
CCc1nnc(NS(=O)(=O)c2ccc(NS(=O)(=O)c3ccccc3[N+](=O)[O-])cc2)s1	-3	-12%	?	-19	-4%	.
O=C(CN(CC1CCCO1)C(=O)CCC(=O)Nc1ccccn1)NCC1CCCO1 (stereo not given)	10	-4%	-5%	-7	0%	.
Cc1ccc(NC(=O)c2cc(NC(=O)c3ccccc3C(=O)O)ccc2N2CCCCC2)cc1	4	1%	?	-52*	8%	-3%
Cc1cc2c(s1)c1cnn(Cc3ccc(Br)cc3)c(=O)c1n2C	.	.	4%	.	.	.
O[C@@H](COc1cccc2ncccc12)CN1CCN(C2c3ccccc3[C@@H]3[C@H](c4ccccc42)C3(F)F)CC1 (stereo not given in full)	-7	.	.	.	.	.
Cn1c(=O)c2c(-c3ccccc3)n(-c3cccc(O)c3)cc2n(C)c1=O	-3	.	.	-50*	.	-1%
CCC(C)c1nc2ccsc2c(N2CCOC2=O)c1-c1ccccc1 (stereo not given)	6	.	2%	-54*	-13%	2%
CCOC(=O)C1=C(CC)Nc2ccccc2N=C1NC(=O)c1ccc(S(=O)(=O)N(C)C)cc1	0	-5%	7%	-51*	3%	1%
COc1ccc(Cl)cc1C(Nc1cccnc1)c1ccc2cccnc2c1O (stereo not given)	-3	-1%	-14%	-72*	-3%	2%
SMILES	PI4K2A inh	Tb PFK inh	Pin1 inh	PI5P4Ka inh	Tb PGK inh	ADP-Glo interf
COc1cccc(C2C(C#N)=C(NC(=O)CCc3ccccc3)Oc3ccc4ccccc4c32)c1 (stereo not given)	.	.	-5%	.	.	.
CCOc1ccc(/C=C/c2[nH]c(=O)[nH]c(=O)c2[N+](=O)[O-])cc1	-2	6%	3%	?	-7%	.
N#Cc1c(SCC(=O)Nc2nncs2)sc2c(O)cc(=O)[nH]c12	23	?	?	-76*	?	1%
N#Cc1cccc(NC(=O)OC2CC3CC2[C@H]2CCCCN2[C@H]3Cc2ccccc2)c1 (stereo not given in full)	-5	.	.	.	.	.
CCc1cc(=O)oc2cc(C)c(CN3CCCCC3)c(O)c12	?	?	?	-64*	-11%	-2%
CC(=O)N(C)c1ccc(NC(=S)NC(=O)/C=C/c2ccco2)cc1	-10	-6%	-5%	-28	-1%	.
COc1cc2nc(Nc3ccc(C)c(Cl)c3)nc(N)c2cc1OC	1	5%	?	-60*	-10%	4%
O=C(/C=C/c1ccco1)Nc1sc2c(c1C(=O)O)CCC2	-5	22%	?	.	-14%	.
O=C(COC(=O)c1c2c(nc3ccccc13)/C(=C/c1cccc([N+](=O)[O-])c1)CCC2)NC1CCS(=O)(=O)C1 (stereo not given)	-2	8%	2%	24	-7%	.
C=CCN1C(=O)[C@H](CC(=O)NCC23CC4CC(CC(C4)C2)C3)[C@@]2(C(=O)OC)CCCCC=C12	-7	.	.	.	.	.
CCCN(C(=O)c1cccc(-n2cccc2)c1)c1c(N)n(Cc2ccccc2)c(=O)[nH]c1=O	-16	?	-9%	-88*	?	-8%
CC(=O)NC(c1cccs1)c1cc([N+](=O)[O-])c2cccnc2c1O (stereo not given)	-12	5%	11%	-73*	1%	4%
COC(=O)[C@]12C[C@H](CC(=O)NCC34CC5CC(CC(C5)C3)C4)C(=O)N(Cc3ccc(Cl)cc3Cl)C1=C[C@H](C1CCCC1)O[C@@H]2C	-6	.	.	.	.	.
COc1ccccc1C(=O)N/C(=C/c1ccco1)C(=O)Nc1cccc(C(=O)O)c1	-6	10%	?	?	-1%	.
O=S(=O)(Nc1ccccc1N1CCCCC1)c1ccc(Cl)s1	-8	-4%	3%	-55*	-6%	4%
Cc1ccc(-c2cc(-c3ccccc3)c3c(N)c(S(C)(=O)=O)sc3n2)cc1	-3	20%	39%	9	-4%	.
COc1cccc(N2CCN(CC(=O)NCc3ccco3)CC2)c1	-2	.	.	.	.	.
Cc1ccc(-c2onc3ccc(C(=O)O)cc23)cc1	-1	26%	15%	-52*	-4%	1%
O=C(Oc1ccc(N(Cc2cccs2)C2=NS(=O)(=O)c3ccccc32)cc1)c1ccccc1Cl	-20	0%	-4%	-65*	-8%	0%
Cc1ccc(NC(=O)CN(C)C(=O)c2cc(-c3ccco3)nc3ccccc23)cc1	-28	?	?	-95*	?	-8%
CC1(c2ccc3c(c2)OCO3)NC(=O)N(CC(=O)c2ccc[nH]2)C1=O (stereo not given)	-2	-1%	3%	-24	-3%	.
Cc1[nH][nH]c(=O)c1C(c1ccc(-c2ccc(F)cc2)o1)c1c(C)[nH][nH]c1=O	?	-15%	-1%	4	2%	.
